Results filed as inconclusive are left out. Entries that show only a call come without a potency. Values without a mark were called inactive. Calls of active or inactive are those of the source. The call rests on the fitted dose curve; in most records, active means well fitted activation curve with a large enough effect in the signal ratio in the repeat runs (not every such curve was filed as active); inconclusive means weak or mixed curves, or effect the other way; inactive means flat fitted curve, though single readings scatter; the % refers to the signal ratio.
Potency means the concentration at half of the fitted maximal effect.

A short description of the assay: qHTS assay to identify small molecule agonists of the endoplasmic reticulum stress response signaling pathway (AID 1159516). The following applies: ESRE-bla HeLa, ER stress beta-lactamase reporter, 5 h; series mostly up to 61 µM. An excerpt: National Center for Advancing Translational Sciences [NCATS]
NIH Chemical Genomics Center [NCGC]
U.S. Environmental Protection Agency [EPA]
National Institutes of Environmental Health Sciences [NIEHS]
National Toxicology Program [NTP]
U.S. Food and Drug Administration [FDA]
Endoplasmic Reticulum (ER) plays an important role in cellular signaling, protein folding/maturation, stress response, lipid biosynthesis, calcium storage and release etc. Under stress conditions, proteins in ER misfold or unfold, and leading to the expression of ER stress responsive genes. ER stress has been associated with a variety of pathophysiological conditions such as cancer, inflammation, neurodegenerative diseases, diabetes, ischemic heart disease etc. To identify the compounds that induce ER stress response, an ER stress reporter cell line, CellSensor ESRE-bla HeLa (Life Technologies, Carlsbad, CA) containing a beta-lactamase reporter gene under control of the Endoplasmic reticulum Stress Response Element (ESRE) was used to screen Tox21 10K compound library.
Tox21 Assay Protocol Summary:
ESRE-bla HeLa cells were dispensed at 1,500 cells/6 uL of assay medium per well into black wall/clear-bottom 1536-well plates using a Multidrop Combi (ThermoFisher Scientific, Waltham, MA) dispenser. After the assay plates were incubated at 37 C and 5% CO2 for an overnight, 23 nL of compounds dissolved in DMSO, positive controls or DMSO only was transferred to the assay plate by a Pintool station (Kalypsys, San Diego, CA). The assay plates were incubated at 37 C and 5% CO2 for 5 hr. One uL of LiveBLAzer B/G FRET substrate (Life Technologies) was added using a Flying Reagent Dispenser (Aurora Discovery, San Diego, CA) and the plates were incubated at room temperature for 2 hr. Fluorescence intensity (405 nm excitation, 460 nm and 530 nm emissions) was measured using an Envision plate reader (PerkinElmer, Shelton, CT).
A general note: In qHTS, concentration-response curves come from the screen itself.
For `O=C(c1ccc(O)cc1)c1ccc(O)cc1`, the Potency entry was “inactive”.

On to `CCN(CC)C(C)CN1c2ccccc2Sc2ccccc21` (stereo not given), for which the Potency result was “inactive”.

On to `Nc1nc(CC(=O)O)cs1`, for which the Potency entry is “inactive”.

On to `CC(C)NCC(O)COc1ccc(CC(N)=O)cc1` (stereo not given), for which the Potency result was “inactive”.

Turning to `CCc1nn(C2CCCCC2)c2cc(C3(C#N)CCC(C(=O)O)CC3)ccc12` (stereo not given), the Potency is 1.55 µM (active).

As to `Nc1ccc(C(=O)N2CC3CC(CN(Cc4ccccc4)C3)C2)cc1`, the Potency entry was “inactive”.

For the molecule `c1ccc(-c2nc[nH]c2-c2ccccc2)cc1`, the Potency entry was “inactive”.

With `COCCO`, the Potency entry was “inactive”.

Turning to `CCCCCCCC/C=C\CCCCCCCC(N)=O`, the Potency result is “inactive”.

For the molecule `CCN(CC)CCOC(=O)C1(c2ccccc2)CCCC1`, the Potency result is “inactive”.

As for `O=C(O)COC(=O)Cc1ccccc1Nc1c(Cl)cccc1Cl`, the Potency result was “inactive”.

`N#Cc1c(F)cccc1F`: the Potency result was “inactive”.

As to `CCCCCCCCCCCCCCCC(=O)OC/C=C(C)/C=C/C=C(C)/C=C/C1=C(C)CCCC1(C)C`, the Potency result is “inactive”.

For `CCN1CCC[C@H]1CNC(=O)c1c(OC)ccc(Br)c1OC`, the Potency entry is “inactive”.

In the case of `CN(C)CCCOc1nn(Cc2ccccc2)c2ccccc12`, the Potency entry is “inactive”.

For the molecule `O=C(NS(=O)(=O)/C=C/c1cccs1)c1ccc(F)cc1Br`, the Potency entry was “inactive”.

On to `CCOc1nc2cccc(C(=O)O)c2n1Cc1ccc(-c2ccccc2-c2nn[nH]n2)cc1`, for which the Potency entry is “inactive”.

For the molecule `CC(C)c1ccc2c(C(C)C)cc(C(C)C)c(S(=O)(=O)O)c2c1`, the Potency result was “inactive”.

Take `CC(=O)c1c(C)c([N+](=O)[O-])c(C(C)(C)C)c([N+](=O)[O-])c1C`: the Potency entry is “inactive”.

For the molecule `COCCCCCCCCOCCC[Si](C)(O[Si](C)(C)C)O[Si](C)(C)C`, the Potency result is “inactive”.

Consider `ClC(Cl)(Cl)c1ccc(C(Cl)(Cl)Cl)cc1`, for which the Potency entry was “inactive”.

For `O=c1c2ccccc2nnn1CCl`, the Potency result was “inactive”.

As to `Cc1ccccc1N=Nc1ccc(N=Nc2c(O)ccc3ccccc23)c(C)c1`, the Potency result was “inactive”.

`CCCCCC(CO)CCC` (stereo not given): the Potency result was “inactive”.

For the molecule `CC(C(=O)O)c1ccc(C(=O)c2ccccc2)s1` (stereo not given), the Potency result is “inactive”.

With `CC(C)(C)C(=O)OCOP(=O)(COCCn1cnc2c(N)ncnc21)OCOC(=O)C(C)(C)C`, the Potency entry was “inactive”.

`CCN(CC)C(C)=O`: the Potency entry was “inactive”.

With `O=C(O)Cc1cc(I)c(Oc2ccc(O)c(I)c2)c(I)c1`, the Potency result is “inactive”.

In the case of `CCCOc1ccc2nc(NC(=O)OC)[nH]c2c1`, the Potency result was “inactive”.

For the molecule `CC1=CC(=O)/C(=C(/C)O)C(=O)O1`, the Potency result is “inactive”.

For `CN1CCC(OC(c2ccccc2)c2ccccc2)CC1`, the Potency result is “inactive”.

As to `Cc1ccc(C(=O)C(C)CN2CCCCC2)cc1` (stereo not given), the Potency entry is “inactive”.

Consider `NC(N)=NN=C(/C=C/c1ccc([N+](=O)[O-])o1)/C=C/c1ccc([N+](=O)[O-])o1`, for which the Potency entry is “inactive”.

Turning to `COc1ccc(OC)c(OC)c1`, the Potency result is “inactive”.

With `C=CC(=O)OCCOC(=O)CCC(=O)O`, the Potency result was “inactive”.

Take `CCOc1ccc(NC(=O)CC(C)=O)cc1`: the Potency entry was “inactive”.

Regarding `O=[N+]([O-])c1cccc(Cl)c1Cl`, the Potency result is “inactive”.

With `CCCCCc1ccc(N)cc1`, the Potency result was “inactive”.

For `COc1ccc2[nH]c(S(=O)Cc3ncc(C)c(OC)c3C)nc2n1` (stereo not given), the Potency result is “inactive”.

On to `NC[C@H]1O[C@H](O[C@H]2[C@H](O)[C@@H](O[C@H]3O[C@H](CO)[C@@H](O)[C@H](N)[C@H]3O)[C@H](N)C[C@@H]2N)[C@H](O)[C@@H](O)[C@@H]1O`, for which the activation is -2.16% [at 6.95 µM].

(Values after PubChem BioAssay (Tox21).)
